Results taken from PubChem BioAssay AID1159580 (chemical genetic matrix, 2015).
Values joined by “and” are separate entries in the source; they are usually repeats but may differ in a detail not shown here. Equal entries are not always repeated. Hit rate of the full screen: of about 5,500 compounds, about 2,000 (36%) were called active. About 18% were inconclusive and are not listed. Rule as the data show it: active = normalized growth mostly below about 0.91 (no sharp cut-off); inconclusive = no clear call, values can overlap the other calls; inactive = mostly above about 0.92. Some of the results follow.

Test: chemical genetic growth profiling, strain panel (AID 1159580);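 also: tested at 20 µM; growth read once vehicle control cultures reached saturation at 30 °C; 1 = growth at the plate median or of vehicle wells; lower values mean less growth of the strain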
Conditions: S. cerevisiae deletion strains, growth OD

Measured: normalized growth

NCCCCC(=O)O
inactive: locus YAL013W, strain DEP1, stronger effect = lower value 1.03 | locus YAL021C, strain ccr4, stronger effect = lower value 1.01 | locus YAL026C, strain drs2, stronger effect = lower value 1.02 | locus YAL030W, strain snc1, stronger effect = lower value 1.01 | locus YAL040C, strain CLN3, stronger effect = lower value 1.01 | locus YBL061C, strain skt5, stronger effect = lower value 1.02 | locus YBR009C, strain hhf1, stronger effect = lower value 1.02 | locus YBR021W, strain FUR4, stronger effect = lower value 0.976 | locus YBR023C, strain chs3, stronger effect = lower value 1.02 | locus YBR171W, strain sec66, stronger effect = lower value 1.02 | locus YBR229C, strain ROT2, stronger effect = lower value 1.02 | locus YBR231C, strain swc5, stronger effect = lower value 1.02 | locus YBR279W, strain paf1, stronger effect = lower value 1.01 | locus YCL011C, strain gbp2, stronger effect = lower value 1.02 | locus YCL016C, strain dcc1, stronger effect = lower value 1.01 | locus YCL029C, strain bik1, stronger effect = lower value 0.998 | locus YCL061C, strain MRC1 (second series), stronger effect = lower value 1 | locus YCL069W, strain vba3, stronger effect = lower value 1.01 | locus YCR088W, strain abp1, stronger effect = lower value 1.02 | locus YDL005C, strain med2, stronger effect = lower value 1.02 | locus YDL035C, strain GPR1, stronger effect = lower value 1.02 | locus YDL040C, strain nat1, stronger effect = lower value 1.02 | locus YDL074C, strain BRE1, stronger effect = lower value 1.04 | locus YDL101C, strain DUN1, stronger effect = lower value 1.03 | locus YDL134C, strain PPH21, stronger effect = lower value 1.02 | locus YDL185W, strain tfp1, stronger effect = lower value 0.995 | locus YDL192W, strain arf1, stronger effect = lower value 0.992 | locus YDR001C, strain nth1, stronger effect = lower value 1.01 | locus YDR069C, strain doa4, stronger effect = lower value 1.02 | locus YDR101C, strain arx1, stronger effect = lower value 0.985 | locus YDR137W, strain rgp1, stronger effect = lower value 1.02 | locus YDR150W, strain NUM1, stronger effect = lower value 1.03 | locus YDR159W, strain sac3, stronger effect = lower value 1.03 | locus YDR162C, strain NBP2, stronger effect = lower value 1.04 | locus YDR195W, strain ref2 1.01 | locus YDR297W, strain sur2, stronger effect = lower value 1.02 | locus YDR318W, strain mcm21, stronger effect = lower value 0.992 | locus YDR334W, strain swr1, stronger effect = lower value 1.01 | locus YDR335W, strain msn5, stronger effect = lower value 1.01 | locus YDR388W, stronger effect = lower value 0.986 | locus YDR392W, strain spt3, stronger effect = lower value 1.01 | locus YDR502C, strain sam2, stronger effect = lower value 1 | locus YEL003W, strain gim4, stronger effect = lower value 1.01 | locus YEL037C, strain rad23, stronger effect = lower value 1 | locus YEL061C, strain CIN8 (second series), stronger effect = lower value 1.01 | locus YEL061C, strain CIN8, stronger effect = lower value 1.01 | locus YER002W, strain NOP16, stronger effect = lower value 1 | locus YER015W, strain faa2, stronger effect = lower value 1.02 | locus YER016W, strain bim1, stronger effect = lower value 1.02 | locus YER110C, stronger effect = lower value 0.977 | locus YER111C, strain swi4, stronger effect = lower value 1.03 | locus YER155C, strain BEM2 (second series), stronger effect = lower value 1.04 | locus YER155C, strain BEM2, stronger effect = lower value 1.03 | locus YER167W, strain BCK2, stronger effect = lower value 1.03 | locus YFR010W, strain ubp6, stronger effect = lower value 1.01 | locus YGL078C, strain dbp3, stronger effect = lower value 0.989 | locus YGL086W, strain mad1, stronger effect = lower value 0.993 | locus YGL167C, strain pmr1, stronger effect = lower value 1.03 | locus YGL173C, strain kem1, stronger effect = lower value 1.02 | locus YGL227W, strain vid30, stronger effect = lower value 1.02 | locus YGL240W, strain doc1, stronger effect = lower value 1.03 | locus YGL248W, strain PDE1, stronger effect = lower value 1.03 | locus YGL253W, strain hxk2, stronger effect = lower value 1.01 | locus YGR078C, strain PAC10, stronger effect = lower value 1.03 | locus YGR135W, strain pre9, stronger effect = lower value 0.985 | locus YGR229C, strain SMI1, stronger effect = lower value 1.02 and 1.01 | locus YGR252W, strain gcn5, stronger effect = lower value 0.917 | locus YHR013C, strain ard1, stronger effect = lower value 1.04 | locus YHR027C, strain rpn1, stronger effect = lower value 1.01 | locus YHR030C, strain SLT2, stronger effect = lower value 1.02 and 0.975 | locus YHR079C, strain IRE1 (second series), stronger effect = lower value 0.992 | locus YHR079C, strain IRE1, stronger effect = lower value 0.961 | locus YHR094C, strain hxt1, stronger effect = lower value 1 | locus YHR129C, strain ARP1, stronger effect = lower value 1.02 | locus YHR142W, strain chs7, stronger effect = lower value 1.03 | locus YHR200W, strain rpn10, stronger effect = lower value 1.01 | locus YIL066C, strain RNR3, stronger effect = lower value 1.02 | locus YIL073C, strain SPO22, stronger effect = lower value 1.02 | locus YIL125W, strain kgd1, stronger effect = lower value 0.994 | locus YIR030C, strain dcg1, stronger effect = lower value 0.998 | locus YJL092W, strain hpr5, stronger effect = lower value 1.02 | locus YJL095W, strain BCK1 (second series), stronger effect = lower value 1.03 | locus YJL095W, strain BCK1, stronger effect = lower value 1.02 and 0.979 | locus YJL115W, strain asf1, stronger effect = lower value 1.02 | locus YJL129C, strain trk1, stronger effect = lower value 1.03 | locus YJL134W, strain LCB3, stronger effect = lower value 1.02 | locus YJL154C, strain vps35, stronger effect = lower value 1.02 | locus YJL164C, strain tpk1, stronger effect = lower value 1.02 | locus YJL166W, strain qcr8, stronger effect = lower value 1.02 | locus YJL168C, strain set2, stronger effect = lower value 0.991 | locus YJL187C, strain SWE1 (second series), stronger effect = lower value 1.02 | locus YJR043C, strain POL32, stronger effect = lower value 1.03 | locus YJR066W, strain TOR1, stronger effect = lower value 0.902 | locus YJR075W, strain HOC1, stronger effect = lower value 1.03
